How the values were obtained:
[1] = biological target: T1, Serine/threonine-protein kinase 3 (Homo sapiens) (UniProt Q13188); details: at 1 µM
T1 sequence (whole entry): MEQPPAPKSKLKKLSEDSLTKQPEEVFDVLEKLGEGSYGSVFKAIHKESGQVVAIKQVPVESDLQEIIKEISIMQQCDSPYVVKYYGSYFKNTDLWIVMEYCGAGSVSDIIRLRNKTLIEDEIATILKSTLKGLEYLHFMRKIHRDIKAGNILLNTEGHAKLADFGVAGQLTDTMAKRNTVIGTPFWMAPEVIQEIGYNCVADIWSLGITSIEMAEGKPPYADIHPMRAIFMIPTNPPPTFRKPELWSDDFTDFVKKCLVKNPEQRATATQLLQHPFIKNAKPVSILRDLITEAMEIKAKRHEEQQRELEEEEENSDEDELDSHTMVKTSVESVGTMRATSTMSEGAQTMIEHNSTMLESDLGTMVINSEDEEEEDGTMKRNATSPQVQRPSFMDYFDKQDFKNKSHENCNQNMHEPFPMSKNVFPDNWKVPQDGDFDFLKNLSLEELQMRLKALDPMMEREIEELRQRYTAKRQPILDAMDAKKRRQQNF

[2] = biological target: T1, Serine/threonine-protein kinase 3 (Homo sapiens); details: at 10 µM
[3] = biological target: Serine/threonine-protein kinase 24 (Homo sapiens) (UniProt Q9Y6E0); details: at 1 µM
Serine/threonine-protein kinase 24 (Homo sapiens), sequence (Q9Y6E0 whole entry, looked up): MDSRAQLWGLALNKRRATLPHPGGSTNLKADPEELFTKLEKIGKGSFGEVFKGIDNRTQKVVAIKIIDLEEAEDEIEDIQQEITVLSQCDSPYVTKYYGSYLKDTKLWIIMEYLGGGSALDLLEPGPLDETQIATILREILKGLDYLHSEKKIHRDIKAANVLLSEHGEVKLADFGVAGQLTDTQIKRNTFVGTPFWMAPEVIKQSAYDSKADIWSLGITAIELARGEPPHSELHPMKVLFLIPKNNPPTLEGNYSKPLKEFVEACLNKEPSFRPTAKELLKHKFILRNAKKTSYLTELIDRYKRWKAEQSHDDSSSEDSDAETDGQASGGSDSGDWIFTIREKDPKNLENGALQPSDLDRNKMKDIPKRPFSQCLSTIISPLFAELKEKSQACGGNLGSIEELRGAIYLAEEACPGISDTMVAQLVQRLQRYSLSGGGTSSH

[4] = biological target: Serine/threonine-protein kinase 24 (Homo sapiens) (UniProt Q9Y6E0); details: at 10 µM
[5] = biological target: T2, Tyrosine-protein kinase Mer (Homo sapiens) (UniProt Q12866); details: at 1 µM
T2 sequence (whole entry): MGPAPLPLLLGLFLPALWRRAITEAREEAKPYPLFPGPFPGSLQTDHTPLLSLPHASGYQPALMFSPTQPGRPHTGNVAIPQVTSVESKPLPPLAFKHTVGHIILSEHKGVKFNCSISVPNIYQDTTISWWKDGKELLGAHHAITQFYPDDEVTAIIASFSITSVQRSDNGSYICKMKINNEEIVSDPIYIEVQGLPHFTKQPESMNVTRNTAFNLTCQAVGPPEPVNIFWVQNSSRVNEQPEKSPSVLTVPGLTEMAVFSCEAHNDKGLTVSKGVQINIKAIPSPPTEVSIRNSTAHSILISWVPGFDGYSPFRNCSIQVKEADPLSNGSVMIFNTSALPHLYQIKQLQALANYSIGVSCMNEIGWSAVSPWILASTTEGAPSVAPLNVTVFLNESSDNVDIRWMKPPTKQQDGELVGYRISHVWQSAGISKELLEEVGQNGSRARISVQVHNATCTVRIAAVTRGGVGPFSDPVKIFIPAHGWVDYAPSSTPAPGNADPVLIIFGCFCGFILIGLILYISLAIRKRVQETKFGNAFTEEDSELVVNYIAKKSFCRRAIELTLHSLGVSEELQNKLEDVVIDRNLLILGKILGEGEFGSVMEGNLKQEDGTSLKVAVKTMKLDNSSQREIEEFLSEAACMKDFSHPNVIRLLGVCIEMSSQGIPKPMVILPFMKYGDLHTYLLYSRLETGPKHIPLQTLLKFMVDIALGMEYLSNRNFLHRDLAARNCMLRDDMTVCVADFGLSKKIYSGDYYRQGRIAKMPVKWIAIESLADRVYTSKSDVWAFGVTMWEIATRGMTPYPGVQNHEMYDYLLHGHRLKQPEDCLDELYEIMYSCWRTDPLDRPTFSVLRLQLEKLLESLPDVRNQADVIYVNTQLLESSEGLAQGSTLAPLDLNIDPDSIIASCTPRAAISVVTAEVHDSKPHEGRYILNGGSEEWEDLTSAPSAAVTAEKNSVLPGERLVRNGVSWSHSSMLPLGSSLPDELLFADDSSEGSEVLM

[6] = biological target: T2, Tyrosine-protein kinase Mer (Homo sapiens); details: at 10 µM
[7] = biological target: Hepatocyte growth factor receptor (Homo sapiens) (UniProt P08581); details: at 1 µM
Hepatocyte growth factor receptor (Homo sapiens), sequence (P08581 whole entry): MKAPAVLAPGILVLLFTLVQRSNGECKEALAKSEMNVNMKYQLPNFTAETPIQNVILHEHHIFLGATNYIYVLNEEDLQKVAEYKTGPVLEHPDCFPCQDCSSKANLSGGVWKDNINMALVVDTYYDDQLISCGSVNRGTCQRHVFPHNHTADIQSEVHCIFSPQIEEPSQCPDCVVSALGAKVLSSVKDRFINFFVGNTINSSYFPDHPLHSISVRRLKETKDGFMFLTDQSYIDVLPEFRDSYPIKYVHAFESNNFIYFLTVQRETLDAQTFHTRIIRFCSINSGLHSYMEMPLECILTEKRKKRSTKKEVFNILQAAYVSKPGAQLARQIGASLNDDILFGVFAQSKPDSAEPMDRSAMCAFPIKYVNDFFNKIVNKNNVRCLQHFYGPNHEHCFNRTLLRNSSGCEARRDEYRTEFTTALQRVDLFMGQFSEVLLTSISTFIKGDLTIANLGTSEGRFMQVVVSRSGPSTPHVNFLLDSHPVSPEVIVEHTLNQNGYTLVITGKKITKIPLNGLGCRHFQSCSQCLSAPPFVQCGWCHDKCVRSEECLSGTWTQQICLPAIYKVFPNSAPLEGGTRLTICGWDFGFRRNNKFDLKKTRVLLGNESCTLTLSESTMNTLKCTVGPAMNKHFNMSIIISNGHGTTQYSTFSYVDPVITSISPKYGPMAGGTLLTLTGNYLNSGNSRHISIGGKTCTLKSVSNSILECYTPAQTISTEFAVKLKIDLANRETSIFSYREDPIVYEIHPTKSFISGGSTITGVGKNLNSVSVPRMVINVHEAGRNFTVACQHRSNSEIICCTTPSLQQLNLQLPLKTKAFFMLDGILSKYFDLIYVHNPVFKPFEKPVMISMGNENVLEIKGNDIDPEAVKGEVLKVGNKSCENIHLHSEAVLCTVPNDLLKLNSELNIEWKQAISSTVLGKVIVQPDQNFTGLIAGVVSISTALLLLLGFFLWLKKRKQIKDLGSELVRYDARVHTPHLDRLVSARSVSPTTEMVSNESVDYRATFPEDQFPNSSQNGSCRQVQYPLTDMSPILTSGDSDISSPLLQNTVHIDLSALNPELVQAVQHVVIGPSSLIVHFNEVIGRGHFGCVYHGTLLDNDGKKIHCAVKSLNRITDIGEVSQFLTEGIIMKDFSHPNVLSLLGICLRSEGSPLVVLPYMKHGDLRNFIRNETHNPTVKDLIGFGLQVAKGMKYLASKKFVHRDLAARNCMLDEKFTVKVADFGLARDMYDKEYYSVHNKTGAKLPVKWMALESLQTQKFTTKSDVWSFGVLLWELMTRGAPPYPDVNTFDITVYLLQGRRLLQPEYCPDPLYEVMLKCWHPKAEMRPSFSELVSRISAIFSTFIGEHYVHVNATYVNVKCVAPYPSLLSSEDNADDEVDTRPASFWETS

[8] = biological target: Hepatocyte growth factor receptor (Homo sapiens) (UniProt P08581); details: at 10 µM
[9] = biological target: MAP kinase-interacting serine/threonine-protein kinase 2 (Homo sapiens) (UniProt Q9HBH9); details: at 1 µM
MAP kinase-interacting serine/threonine-protein kinase 2 (Homo sapiens), sequence (Q9HBH9 whole entry, looked up): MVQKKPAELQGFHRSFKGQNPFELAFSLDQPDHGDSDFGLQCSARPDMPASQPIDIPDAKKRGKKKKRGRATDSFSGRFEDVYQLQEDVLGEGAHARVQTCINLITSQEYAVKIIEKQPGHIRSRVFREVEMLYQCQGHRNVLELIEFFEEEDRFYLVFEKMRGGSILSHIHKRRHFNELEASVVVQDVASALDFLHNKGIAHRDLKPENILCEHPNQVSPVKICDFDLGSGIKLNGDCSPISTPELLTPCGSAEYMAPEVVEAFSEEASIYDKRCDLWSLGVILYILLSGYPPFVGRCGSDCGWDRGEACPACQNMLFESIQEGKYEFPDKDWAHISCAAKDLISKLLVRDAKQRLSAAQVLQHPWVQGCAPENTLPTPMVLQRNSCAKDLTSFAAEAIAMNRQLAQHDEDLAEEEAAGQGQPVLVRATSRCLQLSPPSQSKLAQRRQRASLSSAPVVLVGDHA

[10] = biological target: MAP kinase-interacting serine/threonine-protein kinase 2 (Homo sapiens) (UniProt Q9HBH9); details: at 10 µM
[11] = biological target: T3, Serine/threonine-protein kinase Nek11 (Homo sapiens) (UniProt Q8NG66); details: at 1 µM
T3 sequence (whole entry): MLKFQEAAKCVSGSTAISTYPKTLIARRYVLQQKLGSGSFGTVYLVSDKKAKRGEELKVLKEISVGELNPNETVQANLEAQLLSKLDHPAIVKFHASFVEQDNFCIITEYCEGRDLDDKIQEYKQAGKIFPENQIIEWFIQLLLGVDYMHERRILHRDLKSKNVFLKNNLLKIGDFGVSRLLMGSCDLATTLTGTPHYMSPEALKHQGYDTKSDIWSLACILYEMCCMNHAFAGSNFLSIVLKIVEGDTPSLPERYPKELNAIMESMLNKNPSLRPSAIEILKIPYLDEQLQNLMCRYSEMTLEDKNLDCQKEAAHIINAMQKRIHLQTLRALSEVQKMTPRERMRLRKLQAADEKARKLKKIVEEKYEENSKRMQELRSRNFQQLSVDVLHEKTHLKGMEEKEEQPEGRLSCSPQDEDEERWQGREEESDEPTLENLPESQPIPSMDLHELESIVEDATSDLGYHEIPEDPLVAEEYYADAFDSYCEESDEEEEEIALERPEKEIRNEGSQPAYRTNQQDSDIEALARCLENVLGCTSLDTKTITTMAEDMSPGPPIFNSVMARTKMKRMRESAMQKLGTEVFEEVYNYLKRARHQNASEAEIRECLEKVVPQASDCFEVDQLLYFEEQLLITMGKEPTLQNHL

[12] = biological target: T3, Serine/threonine-protein kinase Nek11 (Homo sapiens); details: at 10 µM
[13] = biological target: T4, Serine/threonine-protein kinase Nek2 (Homo sapiens) (UniProt P51955); details: at 10 µM
T4 sequence (whole entry): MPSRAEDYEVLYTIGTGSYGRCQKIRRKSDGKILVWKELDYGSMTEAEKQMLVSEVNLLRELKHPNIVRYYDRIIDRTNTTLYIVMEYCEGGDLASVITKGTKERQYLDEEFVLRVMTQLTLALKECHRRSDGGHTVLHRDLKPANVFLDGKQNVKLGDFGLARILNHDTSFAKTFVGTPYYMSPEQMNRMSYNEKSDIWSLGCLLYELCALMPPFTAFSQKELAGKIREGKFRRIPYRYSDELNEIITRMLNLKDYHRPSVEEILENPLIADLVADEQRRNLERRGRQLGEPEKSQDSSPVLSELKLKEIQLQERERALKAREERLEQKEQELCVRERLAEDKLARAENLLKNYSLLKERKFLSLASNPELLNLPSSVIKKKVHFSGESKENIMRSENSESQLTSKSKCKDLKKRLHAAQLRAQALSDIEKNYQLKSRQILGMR

[14] = biological target: T5, Muscle, skeletal receptor tyrosine-protein kinase (Homo sapiens) (UniProt O15146); details: at 1 µM
T5 sequence (whole entry): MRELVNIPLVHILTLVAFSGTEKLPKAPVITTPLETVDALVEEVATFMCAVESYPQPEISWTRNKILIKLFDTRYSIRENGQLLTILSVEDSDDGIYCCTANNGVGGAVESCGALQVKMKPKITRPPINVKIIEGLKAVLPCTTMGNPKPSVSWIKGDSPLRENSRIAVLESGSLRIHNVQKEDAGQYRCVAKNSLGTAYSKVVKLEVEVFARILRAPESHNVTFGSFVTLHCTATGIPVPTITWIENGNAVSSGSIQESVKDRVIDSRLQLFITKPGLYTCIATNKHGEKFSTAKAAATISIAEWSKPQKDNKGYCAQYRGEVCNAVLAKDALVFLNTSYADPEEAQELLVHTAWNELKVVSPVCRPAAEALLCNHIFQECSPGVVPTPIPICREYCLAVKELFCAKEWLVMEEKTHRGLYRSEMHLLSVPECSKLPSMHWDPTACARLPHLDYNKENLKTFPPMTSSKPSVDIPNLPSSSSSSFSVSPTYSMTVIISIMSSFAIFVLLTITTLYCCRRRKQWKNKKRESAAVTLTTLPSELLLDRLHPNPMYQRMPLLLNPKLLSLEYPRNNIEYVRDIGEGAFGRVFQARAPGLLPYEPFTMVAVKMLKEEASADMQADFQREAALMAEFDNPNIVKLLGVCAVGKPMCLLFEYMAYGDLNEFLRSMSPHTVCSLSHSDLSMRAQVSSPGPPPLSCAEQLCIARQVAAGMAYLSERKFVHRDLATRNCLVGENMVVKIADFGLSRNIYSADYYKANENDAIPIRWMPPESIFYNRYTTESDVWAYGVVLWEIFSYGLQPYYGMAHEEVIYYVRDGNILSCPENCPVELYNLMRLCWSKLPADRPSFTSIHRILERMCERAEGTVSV

[15] = biological target: T5, Muscle, skeletal receptor tyrosine-protein kinase (Homo sapiens); details: at 10 µM
[16] = biological target: T4, Serine/threonine-protein kinase Nek2 (Homo sapiens); details: at 1 µM
[17] = biological target: Serine/threonine-protein kinase tousled-like 2 (Homo sapiens) (UniProt Q86UE8); details: at 1 µM
Serine/threonine-protein kinase tousled-like 2 (Homo sapiens), sequence (Q86UE8 whole entry, looked up): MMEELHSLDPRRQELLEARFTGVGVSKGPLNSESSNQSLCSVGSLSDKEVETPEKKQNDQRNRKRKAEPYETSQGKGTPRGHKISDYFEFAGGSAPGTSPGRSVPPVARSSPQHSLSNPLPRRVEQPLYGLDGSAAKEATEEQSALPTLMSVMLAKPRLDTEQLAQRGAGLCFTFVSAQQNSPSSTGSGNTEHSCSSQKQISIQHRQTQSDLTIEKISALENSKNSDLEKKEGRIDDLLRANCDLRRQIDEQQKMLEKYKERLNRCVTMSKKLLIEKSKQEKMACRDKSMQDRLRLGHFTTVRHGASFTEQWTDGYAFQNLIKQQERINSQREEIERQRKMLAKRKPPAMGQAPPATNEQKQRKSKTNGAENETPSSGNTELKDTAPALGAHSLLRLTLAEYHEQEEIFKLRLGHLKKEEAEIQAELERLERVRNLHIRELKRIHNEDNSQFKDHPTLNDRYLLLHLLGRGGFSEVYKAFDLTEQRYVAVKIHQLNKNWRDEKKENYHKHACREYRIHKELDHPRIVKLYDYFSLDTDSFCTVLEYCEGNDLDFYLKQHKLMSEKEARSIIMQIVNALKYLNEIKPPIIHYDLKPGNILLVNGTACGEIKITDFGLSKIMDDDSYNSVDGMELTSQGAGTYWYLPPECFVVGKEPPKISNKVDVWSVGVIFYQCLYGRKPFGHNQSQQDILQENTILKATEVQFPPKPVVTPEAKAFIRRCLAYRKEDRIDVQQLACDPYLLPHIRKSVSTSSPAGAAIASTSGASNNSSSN

[18] = biological target: Serine/threonine-protein kinase tousled-like 2 (Homo sapiens) (UniProt Q86UE8); details: at 10 µM
[19] = biological target: T6, Serine/threonine-protein kinase Nek3 (Homo sapiens) (UniProt P51956); details: at 1 µM
T6 sequence (whole entry): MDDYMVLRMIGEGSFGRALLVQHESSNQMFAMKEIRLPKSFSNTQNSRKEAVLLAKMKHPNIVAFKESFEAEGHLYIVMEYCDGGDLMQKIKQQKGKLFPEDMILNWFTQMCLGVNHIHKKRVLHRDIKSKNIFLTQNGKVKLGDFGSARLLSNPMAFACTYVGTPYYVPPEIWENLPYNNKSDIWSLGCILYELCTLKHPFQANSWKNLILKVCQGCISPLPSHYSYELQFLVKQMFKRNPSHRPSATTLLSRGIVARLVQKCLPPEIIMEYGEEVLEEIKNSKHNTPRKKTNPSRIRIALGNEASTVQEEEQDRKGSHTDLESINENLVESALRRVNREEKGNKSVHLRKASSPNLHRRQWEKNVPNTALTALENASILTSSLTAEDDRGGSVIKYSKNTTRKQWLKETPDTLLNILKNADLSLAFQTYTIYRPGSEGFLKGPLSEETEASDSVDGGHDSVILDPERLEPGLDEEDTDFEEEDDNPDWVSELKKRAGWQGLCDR

[20] = biological target: T6, Serine/threonine-protein kinase Nek3 (Homo sapiens); details: at 10 µM

Row | Structure (SMILES) | residual activity [1] [%] | residual activity [2] [%] | residual activity [3] [%] | residual activity [4] [%] | residual activity [5] [%] | residual activity [6] [%] | residual activity [7] [%] | residual activity [8] [%] | residual activity [9] [%] | residual activity [10] [%] | residual activity [11] [%] | residual activity [12] [%] | residual activity [13] [%] | residual activity [14] [%] | residual activity [15] [%] | residual activity [16] [%] | residual activity [17] [%] | residual activity [18] [%] | residual activity [19] [%] | residual activity [20] [%]
1 | N#C/C(=C1/Nc2ccccc2S1)c1ccnc(NCCc2cccnc2)n1 | 97 | 56 | 89 | 61 | 82 | 69 | 138 | 74 | 36 | 8 | 45 | 6 | 82 |  |  |  |  |  |  | 
2 | CC(C)(C)c1nc2c3ccc(F)cc3c3c(=O)[nH]ccc3c2[nH]1 | 14 | 4 | 41 | 37 | 29 | 42 |  |  | 66 | 65 | 98 | 55 | 102 |  |  |  |  |  |  | 
3 | CCN(CC)CCNC(=O)c1c(C)[nH]c(/C=C2\C(=O)Nc3ccc(Cl)cc32)c1C | 34 | 2 | 8 | 1 | 7 | 0 | 45 | 7 | 99 | 45 | 80 | 31 | 18 | 3 | 0 | 67 | 69 | 14 |  | 
4 | O=C1NC(=O)C(c2cn(CCCn3ccnc3)c3ccccc23)=C1Nc1ccccc1 | 64 | 13 | 20 | 8 |  |  | 114 | 79 |  |  | 59 | 44 |  | 77 | 65 |  | 44 | 7 | 110 | 104
5 | CCOC(=O)c1c(C)[nH]c(/C=C2\C(=O)Nc3ccccc32)c1C | 85 | 72 | 97 | 88 | 16 | 3 |  |  |  |  | 97 | 98 |  |  |  |  |  | 98 |  | 
6 | O=C(c1cc2cc(O)ccc2[nH]1)c1cc2cc(O)ccc2[nH]1 | 56 | 18 | 48 | 9 | 47 | 7 | 74 | 29 | 33 | 8 | 54 | 38 | 73 | 43 | 4 | 77 | 81 | 32 | 111 | 72
7 | Nc1n[nH]c2nc3ccccc3nc12 | 117 | 95 | 81 | 70 | 95 | 73 | 92 | 100 |  |  | 70 | 80 | 81 | 76 | 87 | 115 | 91 | 81 | 80 | 83
